# Assay results from PubChem BioAssay AID886 (National Center for Advancing Translational Sciences (NCATS), 2007).
# Screen size: about 73,000 compounds; about 2,500 (3.4%) were called active. Where a call stands in place of a potency, no number is given. Inconclusive results (about 7%) are left out. The sample as a whole holds a higher share of actives than the screen did. Unmarked numbers belong to inactive results. Calls follow the shape of the dose curve; as a rule, active = well fitted inhibition curve with a large enough effect; inconclusive = small, poorly fitted or top-dose-only effect; inactive = no such curve, though single readings can be large or run the other way.
# Target: 3-hydroxyacyl-CoA dehydrogenase type-2 (Homo sapiens) (UniProt Q99714)
# Experiment: qHTS Assay for Inhibitors of HADH2 (Hydroxyacyl-Coenzyme A Dehydrogenase, Type II); also: nearly all actives have a fitted effect of over 60% in size
# Conditions: recombinant HADH2, NADH fluorescence, beta-hydroxybutyryl-CoA; series mostly up to 57.1 µM
# Text: Assay Overview: NIH Molecular Libraries Screening Centers Network [MLSCN] NIH Chemical Genomics Center [NCGC] Structural Genomics Consortium [SGC] Grant Number: None HADH2: Hydroxyacyl-Coenzyme A dehydrogenase, type II, was supplied by researchers at the Structural Genomics Consortium, Oxford University lab (PI Udo Oppermann). The mitochondrial enzyme 17-hydroxysteroid dehydrogenase type 10 (HSD17-10) previously classified as type II hydroxyacyl-CoA dehydrogenase (HADH2) catalyzes the NAD+ dependent oxidation of a variety of substrates including acyl-CoAs, androgens and neurosteroids as well as bile acids(Shafqat N, Marschall HU, Filling C, et al. Biochemical Journal. 2003;376(Pt 1):49-60). The role in neurodegeneration by binding to amyloid-peptide led to its identification (Oppermann UC, et al FEBS Letters. 1999;451(3):238-242 and Yan SD, et al. Nature. 1997;389(6652):689-695), and mutations in its gene appear to be causative for 2-methyl-3-hydroxybutyryl-CoA dehydrogenase deficiency (Ofman R, et al. American Journal of Human Genetics. 2003;72(5):1300-1307). The enzyme was produced by E.coli fermentation as His-tagged recombinant for the purpose of X-ray structure determination, and had been mass-spectrometry characterized. Inhibition of HADH2 activity was screened by utilizing beta-hydroxybutyryl coenzyme A as an electron donor and NAD+ as an electron acceptor/cofactor. An increase in the fluorescence intensity due to conversion of NAD+ to NADH was used to measure the enzyme activity.
# Assay Protocol: Buffer: 100 mM Tris-HCl pH 9.0, containing 0.01 % Tween-20. Reagents/Controls: Buffer in columns 3 and 4 as negative control (no enzyme). Substrate/cofactor solution: 1 mM NAD+ and 90 uM beta-hydroxybutyryl coenzyme A (Sigma-Aldrich, St. Louis, MO) final concentrations dispensed throughout the plate. Enzyme: 20 nM HADH2 final concentration in columns 1, 2, 5-48. Column 1 is neutral (100% activity). Column 2 contained titration of apomorphine (Sigma-Aldrich, A 4393, PubChem CID 2215, top concentration 500 uM, then 1:2 dilution in duplicate) Assay Steps: Three uL of enzyme were dispensed to 1536-well Greiner black solid bottom plates. Compounds and controls (23 nL) were transferred via Kalypsys PinTool. The plates were incubated for 15 min at room temperature, and then 1 uL of substrate/cofactor solution was added to start the reaction. The plates were immediately transferred to and read every 30 seconds for 4 min on ViewLux High-throughput CCD imager (Perkin-Elmer) using 360 nm excitation and 450 nm emission fluorescence protocol. The fluorescence intensity difference between the last and the first time points was used to compute reaction progress.
# Potency is read from the fitted curve at half-maximal effect.
# Chain of 3-hydroxyacyl-CoA dehydrogenase type-2 (Homo sapiens) (Q99714 whole entry, looked up): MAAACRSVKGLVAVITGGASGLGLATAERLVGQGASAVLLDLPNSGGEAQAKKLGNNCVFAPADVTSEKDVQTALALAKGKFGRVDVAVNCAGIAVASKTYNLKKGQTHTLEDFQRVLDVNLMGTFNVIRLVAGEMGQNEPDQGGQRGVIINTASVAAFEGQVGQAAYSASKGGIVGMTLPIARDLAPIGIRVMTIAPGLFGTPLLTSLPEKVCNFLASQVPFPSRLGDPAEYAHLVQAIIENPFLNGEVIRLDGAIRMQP
# Chain of 3-hydroxyacyl-CoA dehydrogenase type-2 (Homo sapiens) (Q99714 whole entry, looked up): as above
SMILES,Potency,"activity change, negative = inhibition"
O=c1[nH]c(-c2cccs2)nc2ccccc12,inactive,
COc1ccc(-c2n[nH]c(C)c2-c2ccc(OC)c(OC)c2)c(O)c1,inactive,
CCOC(=O)c1cc2ccccc2nc1C,inactive,
COC(=O)C1=CN(C)C=C(C(=O)OC)C1c1ccc(Cl)cc1Cl,inactive,
O=C(O)[C@@H]1[C@@H](C(=O)O)[C@]23C[C@@]2(C(=O)O)[C@]2(C(=O)O)CCC3=C3CCCC312,,14.2% [at 11.4 µM]
CC(C)NC[C@H](O)c1ccc2ccccc2c1,inactive,
CCCCc1cc(=O)oc2cc(C)cc(OCc3nn[nH]n3)c12,25.1 µM (active),
O=C(OCC(COC(=O)c1ccccc1)(COC(=O)c1ccccc1)COC(=O)c1ccccc1)c1ccccc1,inactive,
CCOc1ccc(-c2nnc3ccc(SC)nn23)cc1,inactive,
COc1ccc(C[C@H](N)C(=O)N[C@@H]2[C@H](O)[C@H](n3cnc4c(N(C)C)ncnc43)O[C@@H]2CO)cc1,inactive,
Oc1ccc(-c2csc(Nc3cccnc3)n2)cc1,inactive,
O=C(Nc1cccnc1)c1ccc2c(c1)OCO2,inactive,
CCOC(=O)c1cc(-c2nnc(-c3cc(OC)c(OC)c(OC)c3)o2)c(C)nc1C,5.01 µM (active),
COc1ccc(-c2oc3cc(OC)ccc3c2C(=O)c2ccc(C#N)cc2)cc1,inactive,
Cc1cc(C(=O)O)ccc1[N+](=O)[O-],inactive,
CC(C)NC(=O)N1CCC2(CC1)CCN(C(=O)c1cccn1C)CC2,inactive,
COc1ccc(-n2c(=O)c(C)nc3cnc(N4CCOCC4)nc32)cc1,inactive,
CCn1c(=N)c(C(=O)NCCCOC)cc2c(=O)n3cccc(C)c3nc21,3.98 µM (active),
Cc1cccn2c(=O)c3cc(C#N)c(=O)n(CCCN4CCOCC4)c3nc12,31.6 µM (active),
Cc1nc2cnc(N3CCNCC3)nc2n(CCc2ccccc2)c1=O,inactive,
CC(NCCO)C(=O)C12CC3CC(CC(C3)C1)C2 (stereo not given),31.6 µM (active),
O=C(Nc1nc(-c2ccc3c(c2)OCO3)cs1)c1ccncc1,inactive,
O=C(c1ccco1)N1CCC2(CC1)CCN(c1ncccn1)CC2,inactive,
CC1CCN(C(=O)CSc2ccc3nnc(-c4cccc(F)c4)n3n2)CC1,inactive,
c1ccc(Nc2nc(-c3ccncc3)cs2)nc1,inactive,
Cc1ccc(-n2c(N)c(C(=O)N3CCOCC3)sc2=S)c(C)c1,3.16 µM (active),
O=C1[C@H]2[C@H]3[C@H](O)[C@H](O)C/C(=N/OCc4ccccc4)[C@H]3CC[C@@H]2C(=O)N1Cc1ccccc1,,-3.88% [at 11.4 µM]
CN(C)C(=O)/N=N\C(=O)N(C)C,0.631 µM (active),
CCN(Cc1ccncc1)C(=O)[C@@H](CO)c1ccccc1,inactive,
O=C1CC(c2cccc(Br)c2)C2=C(CCCC2=O)N1 (stereo not given),inactive,
